Activity calls are given as the source filed them. Rule for the calls: active = hit-call score of the fitted dose curve at least 0.9, where 1 is the maximum; inactive = score below 0.9.
Experiments:
Details in all cases: mRNA level, 48 h; actives raise or lower the signal
[1] = read-out: Apolipoprotein A-V (APOA5) gene, APOA5 (gene 116519); assay: LTEA_HepaRG_APOA5: Life Technologies and Expression Analysis (LTEA) Assay for Apolipoprotein A-V (APOA5) gene using HepaRG (AID 2283474)
Summary of the method: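 HepaRG, 48 h chemical exposure in serum-free induction medium, 8-pt half-log series (top 100 uM), 0.5% DMSO vehicle, duplicates. Readout: APOA5 mRNA by qRT-PCR, housekeeping-normalized; bidirectional fit vs DMSO baseline.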

[2] = read-out: Apoptosis regulator Bcl-2 (Homo sapiens) (UniProt P10415); assay: LTEA_HepaRG_BCL2: Life Technologies and Expression Analysis (LTEA) Assay for Bcl-2 gene using HepaRG (AID 2283475)
Summary of the method: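 Differentiated human HepaRG cells in serum-free induction medium exposed 48 h, in duplicate, to 8-point half-log series from 100 uM in 0.5% DMSO. BCL2 mRNA by qRT-PCR (TaqMan/Fluidigm), normalized to ACTB, GAPDH, POLR2A; bidirectional fit against DMSO.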

[3] = read-out: Bcl-2 (BID) gene, BID (gene 637); assay: LTEA_HepaRG_BID: Life Technologies and Expression Analysis (LTEA) Assay for Bcl-2 (BID) gene using HepaRG (AID 2283476)
Summary of the method: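 Gene expression by qRT-PCR in HepaRG cells after 48 h exposure, duplicate wells, eight half-log concentrations topping at 100 uM in 0.5% DMSO. Normalized to ACTB, GAPDH, POLR2A; bidirectional fitting relative to DMSO.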

Caspase-3 (Homo sapiens) = Caspase-3 (Homo sapiens) (UniProt P42574); assay: LTEA_HepaRG_CASP3: Life Technologies and Expression Analysis (LTEA) Assay for cysteine-aspartic acid protease (CASP3) using HepaRG (AID 2283477)
Sequence of Caspase-3 (Homo sapiens) (P42574 whole entry, looked up): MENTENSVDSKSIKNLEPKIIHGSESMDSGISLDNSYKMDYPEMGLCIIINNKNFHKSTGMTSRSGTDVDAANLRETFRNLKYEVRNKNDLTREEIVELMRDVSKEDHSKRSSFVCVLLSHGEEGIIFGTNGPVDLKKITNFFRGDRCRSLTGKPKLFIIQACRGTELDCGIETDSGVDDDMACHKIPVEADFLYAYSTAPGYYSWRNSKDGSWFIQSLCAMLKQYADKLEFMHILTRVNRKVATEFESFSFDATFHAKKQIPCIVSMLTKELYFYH
Summary of the method: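 HepaRG, 48 h exposure, 8 conc. (top 100 uM, half-log steps, duplicate), 0.5% DMSO vehicle; qRT-PCR of CASP3 transcript, housekeeping-normalised (ACTB/GAPDH/POLR2A); bidirectional curve fit vs DMSO baseline.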

[4] = read-out: Cytochrome P450 (CYP24A1), CYP24A1 (gene 1591); assay: LTEA_HepaRG_CYP24A1: Life Technologies and Expression Analysis (LTEA) Assay for Cytochrome P450 (CYP24A1) using HepaRG (AID 2283478)
Summary of the method: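 qRT-PCR read-out: CYP24A1 transcript levels normalized to three housekeeping genes, bidirectional curve fits against 0.5% DMSO baseline. Human HepaRG cells treated 48 h with chemicals at eight concentrations from 100 uM in half-log steps.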

[5] = read-out: Cytochrome P450 (CYP1A2), CYP1A2 (gene 1544); assay: LTEA_HepaRG_CYP1A2: Life Technologies and Expression Analysis (LTEA) Assay for Cytochrome P450 (CYP1A2) using HepaRG (AID 2283479)
Summary of the method: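 HepaRG, 48 h exposure, top 100 uM, half-log 8-pt, 0.5% DMSO vehicle, duplicates. Readout: TaqMan qRT-PCR of CYP1A2 mRNA, housekeeping-normalized (ACTB/GAPDH/POLR2A). Gain/loss fit relative to DMSO baseline.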

[6] = read-out: cysteine-aspartic acid protease (CASP8), CASP8 (gene 841); assay: LTEA_HepaRG_CASP8: Life Technologies and Expression Analysis (LTEA) Assay for cysteine-aspartic acid protease (CASP8) using HepaRG (AID 2283480)
Summary of the method: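 Differentiated human HepaRG cells, plated 48 h then switched to serum-free induction medium, were exposed in duplicate for 48 h to 8 half-log concentrations up to 100 uM in 0.5% DMSO. CASP8 mRNA was quantified by qRT-PCR, normalized to ACTB/GAPDH/POLR2A.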

[7] = read-out: Cytochrome P450 (CYP2B6), CYP2B6 (gene 1555); assay: LTEA_HepaRG_CYP2B6: Life Technologies and Expression Analysis (LTEA) Assay for Cytochrome P450 (CYP2B6) using HepaRG (AID 2283481)
Summary of the method: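 Read-out is CYP2B6 mRNA by TaqMan qRT-PCR, normalized to three housekeeping genes and fitted bidirectionally against 0.5% DMSO baseline. Human HepaRG cells received test chemicals for 48 h, top concentration 100 uM, half-log dilutions.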

[8] = read-out: Cytochrome P450 2C19 (Homo sapiens) (UniProt P33261); assay: LTEA_HepaRG_CYP2C19: Life Technologies and Expression Analysis (LTEA) Assay for CYP2C19 using HepaRG (AID 2283482)
Summary of the method: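 HepaRG, 48 h chemical exposure, 8-pt half-log series from 100 uM in 0.5% DMSO, duplicates. Readout: CYP2C19 mRNA by TaqMan qRT-PCR, housekeeping-normalized. Bidirectional fit vs DMSO baseline; phenobarbital 1mM as induction control.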

CYP2C8 (gene 1558) = assay: LTEA_HepaRG_CYP2C8: Life Technologies and Expression Analysis (LTEA) Assay for CYP2C8 using HepaRG (AID 2283483)
Summary of the method: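 Differentiated human HepaRG cells were exposed for 48 h in serum-free induction medium to eight half-log concentrations up to 100 uM in 0.5% DMSO, in duplicate. CYP2C8 mRNA was measured by TaqMan qRT-PCR, normalized to ACTB, GAPDH and POLR2A, and fitted bidirectionally against DMSO.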

CYP2C9 (gene 1559) = assay: LTEA_HepaRG_CYP2C9: Life Technologies and Expression Analysis (LTEA) Assay for CYP2C9 using HepaRG (AID 2283484)
Summary of the method: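 Differentiated human HepaRG cells were exposed 48 h in serum-free induction medium to eight half-log concentrations up to 100 uM in 0.5% DMSO. CYP2C9 mRNA was measured by qRT-PCR, normalized to ACTB, GAPDH and POLR2A, and fitted bidirectionally against DMSO.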

CYP2E1 (gene 1571) = assay: LTEA_HepaRG_CYP2E1: Life Technologies and Expression Analysis (LTEA) Assay for CYP2E1 using HepaRG (AID 2283485)
Summary of the method: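 HepaRG cells, plated 48 h, then exposed 48 h in serum-free induction medium to eight half-log concentrations from 100 uM in 0.5% DMSO, duplicate. CYP2E1 mRNA by qRT-PCR, normalized to ACTB/GAPDH/POLR2A; bidirectional fit versus DMSO.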

CYP4A11 (gene 1579) = assay: LTEA_HepaRG_CYP4A11: Life Technologies and Expression Analysis (LTEA) Assay for CYP4A11 using HepaRG (AID 2283486)
Summary of the method: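 CYP4A11 transcript levels were quantified by TaqMan qRT-PCR after HepaRG human liver cells were treated for 48 hours with test chemicals (top 100 uM, half-log dilutions, 0.5% DMSO). Gain or loss of signal was fitted relative to DMSO.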

[9] = read-out: Cytochrome P450 3A4 (Homo sapiens) (UniProt P08684); assay: LTEA_HepaRG_CYP3A4: Life Technologies and Expression Analysis (LTEA) Assay for CYP3A4 using HepaRG (AID 2283487)
Summary of the method: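 In a human hepatic line (HepaRG), duplicate wells were treated 48 h with up to 100 uM chemical in half-log dilutions. Endpoint: CYP3A4 mRNA induction or loss relative to 0.5% DMSO vehicle, by qRT-PCR.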

[10] = read-out: DNA damage-inducible transcript 3 (DDIT3), DDIT3 (gene 1649); assay: LTEA_HepaRG_DDIT3: Life Technologies and Expression Analysis (LTEA) Assay for DNA damage-inducible transcript 3 (DDIT3) using HepaRG (AID 2283488)
Summary of the method: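 HepaRG cells, 48 h after plating, exposed 48 h in serum-free induction medium to 8 half-log concentrations up to 100 uM in 0.5% DMSO, in duplicate. DDIT3 mRNA measured by TaqMan qRT-PCR, normalized to ACTB, GAPDH and POLR2A. Fitted bidirectionally against DMSO.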

[11] = read-out: Early growth response protein 1 (EGR1) transcription factor, EGR1 (gene 1958); assay: LTEA_HepaRG_EGR1: Life Technologies and Expression Analysis (LTEA) Assay for Early growth response protein 1 (EGR1) transcription factor using HepaRG (AID 2283490)
Summary of the method: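 Differentiated human HepaRG cells in serum-free induction medium were exposed in duplicate for 48 h to eight concentrations (top 100 uM, half-log steps) in 0.5% DMSO. EGR1 mRNA was quantified by qRT-PCR, normalized to ACTB, GAPDH and POLR2A, and fitted bidirectionally versus DMSO.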

[12] = read-out: Ezrin (EZR), EZR (gene 7430); assay: LTEA_HepaRG_EZR: Life Technologies and Expression Analysis (LTEA) Assay for Ezrin (EZR) using HepaRG (AID 2283491)
Summary of the method: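 Gain or loss of EZR mRNA is scored relative to 0.5% DMSO in human HepaRG cultures treated 48 h with test chemicals in duplicate, eight half-log concentrations from 100 uM.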

[13] = read-out: Cytochrome P450 3A7 (Homo sapiens) (UniProt P24462); assay: LTEA_HepaRG_CYP3A7: Life Technologies and Expression Analysis (LTEA) Assay for CYP3A7 using HepaRG (AID 2283492)
Summary of the method: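 CYP3A7 transcript levels were read by TaqMan qRT-PCR on Fluidigm arrays after 48 h chemical exposure of human HepaRG cells, with housekeeping-gene normalisation. Eight half-log concentrations up to 100 uM in 0.5% DMSO were tested in duplicate.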

Measured: AC50

Sequence of Cytochrome P450 2C19 (Homo sapiens) (P33261 whole entry, looked up): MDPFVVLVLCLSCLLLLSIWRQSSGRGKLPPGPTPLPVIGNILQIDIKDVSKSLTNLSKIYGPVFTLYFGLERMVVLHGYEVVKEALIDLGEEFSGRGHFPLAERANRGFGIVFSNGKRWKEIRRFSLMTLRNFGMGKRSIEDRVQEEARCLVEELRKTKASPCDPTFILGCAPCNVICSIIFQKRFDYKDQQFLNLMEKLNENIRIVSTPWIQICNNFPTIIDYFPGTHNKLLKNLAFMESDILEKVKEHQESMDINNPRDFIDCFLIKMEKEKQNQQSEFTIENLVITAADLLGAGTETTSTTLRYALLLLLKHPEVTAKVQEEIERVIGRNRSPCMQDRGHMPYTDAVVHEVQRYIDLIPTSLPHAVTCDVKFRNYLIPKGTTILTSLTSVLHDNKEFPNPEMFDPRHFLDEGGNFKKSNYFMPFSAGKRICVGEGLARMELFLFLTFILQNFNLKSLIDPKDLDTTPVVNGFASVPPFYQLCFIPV
Sequence of Cytochrome P450 3A4 (Homo sapiens) (P08684 whole entry, looked up): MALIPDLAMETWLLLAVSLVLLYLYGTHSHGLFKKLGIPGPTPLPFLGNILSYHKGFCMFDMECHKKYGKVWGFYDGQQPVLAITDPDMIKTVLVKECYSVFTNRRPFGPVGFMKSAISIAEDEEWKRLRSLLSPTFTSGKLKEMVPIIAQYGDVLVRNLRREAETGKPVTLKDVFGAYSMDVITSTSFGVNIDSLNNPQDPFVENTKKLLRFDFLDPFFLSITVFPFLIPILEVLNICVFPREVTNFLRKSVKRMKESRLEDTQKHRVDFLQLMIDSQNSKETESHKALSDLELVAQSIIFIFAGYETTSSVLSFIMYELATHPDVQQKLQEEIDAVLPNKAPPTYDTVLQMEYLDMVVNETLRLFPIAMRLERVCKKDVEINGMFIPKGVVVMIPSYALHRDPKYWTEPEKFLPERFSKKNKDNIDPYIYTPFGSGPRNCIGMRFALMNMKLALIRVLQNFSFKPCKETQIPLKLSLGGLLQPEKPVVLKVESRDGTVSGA
Sequence of Apoptosis regulator Bcl-2 (Homo sapiens) (P10415 whole entry, looked up): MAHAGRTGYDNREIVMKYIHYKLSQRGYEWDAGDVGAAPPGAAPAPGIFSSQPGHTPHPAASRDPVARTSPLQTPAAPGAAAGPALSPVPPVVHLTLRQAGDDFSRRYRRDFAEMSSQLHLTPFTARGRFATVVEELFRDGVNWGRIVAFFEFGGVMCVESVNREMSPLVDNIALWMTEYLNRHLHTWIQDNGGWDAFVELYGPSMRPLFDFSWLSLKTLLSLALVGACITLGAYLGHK
Sequence of Cytochrome P450 3A7 (Homo sapiens) (P24462 whole entry, looked up): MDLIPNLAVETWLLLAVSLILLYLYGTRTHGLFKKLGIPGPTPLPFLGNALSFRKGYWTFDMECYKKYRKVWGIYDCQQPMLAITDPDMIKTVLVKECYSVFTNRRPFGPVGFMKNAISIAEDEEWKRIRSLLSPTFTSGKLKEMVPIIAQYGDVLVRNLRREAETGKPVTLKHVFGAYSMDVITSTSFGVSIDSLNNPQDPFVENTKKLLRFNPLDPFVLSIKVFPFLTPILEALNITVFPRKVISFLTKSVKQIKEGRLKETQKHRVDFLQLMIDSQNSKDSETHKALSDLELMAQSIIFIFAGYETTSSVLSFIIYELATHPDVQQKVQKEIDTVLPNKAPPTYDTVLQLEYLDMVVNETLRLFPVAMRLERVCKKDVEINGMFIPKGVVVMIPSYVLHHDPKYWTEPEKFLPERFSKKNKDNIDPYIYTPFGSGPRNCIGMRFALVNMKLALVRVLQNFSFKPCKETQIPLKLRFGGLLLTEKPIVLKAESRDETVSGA

c1cc[n+]2c(c1)-c1cccc[n+]1CC2
active: [5] 12.4 µM
inactive: all other assays above
